# Assay results taken from PubChem BioAssay.
# Active and inactive are the calls of the source. Unless noted, how the calls were made is not given here.
# Key:
# [1] = resazurin metabolic signal in HepG2 cells – cell-based, resazurin fluorescence, 24 h, PK04 Diversity Set, profiling panel (AID 1172); conditions: HepG2 viability, higher = more signal; further: test concentration not given here
# [2] = budding yeast growth changes without added modifier – OD600, strain BY4716, 24 h, basal condition, primary screen (AID 1173); conditions: S. cerevisiae BY4716 growth, OD600, 24 h; higher = more signal, called active from +8 up or from −8 down
# [3] = viability profiling in MM1S myeloma cells – cell-based, resazurin fluorescence, basal, 24 h, PK04 Diversity Set, profiling panel (AID 1174); conditions: higher = more signal, called active from +8 up or from −8 down;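 further: MM1S multiple myeloma cell line; test concentration not given here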
# [4] = molecular target: Dihydroorotate dehydrogenase (quinone), mitochondrial (Plasmodium falciparum (isolate 3D7)) (UniProt Q08210); experiment: inhibition of P. falciparum DHODH – biochemical, C-terminal His tag, absorbance 600 nm, primary screen (AID 1175); conditions: PfDHODH enzyme, DCIP absorbance 600 nm; higher = more signal, called active from +8 up or from −8 down;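 further: recombinant parasite enzyme with a five histidine tag at its C terminus; test concentration not given here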
# Chain of Dihydroorotate dehydrogenase (quinone), mitochondrial (Plasmodium falciparum (isolate 3D7)) (Q08210 whole entry, looked up): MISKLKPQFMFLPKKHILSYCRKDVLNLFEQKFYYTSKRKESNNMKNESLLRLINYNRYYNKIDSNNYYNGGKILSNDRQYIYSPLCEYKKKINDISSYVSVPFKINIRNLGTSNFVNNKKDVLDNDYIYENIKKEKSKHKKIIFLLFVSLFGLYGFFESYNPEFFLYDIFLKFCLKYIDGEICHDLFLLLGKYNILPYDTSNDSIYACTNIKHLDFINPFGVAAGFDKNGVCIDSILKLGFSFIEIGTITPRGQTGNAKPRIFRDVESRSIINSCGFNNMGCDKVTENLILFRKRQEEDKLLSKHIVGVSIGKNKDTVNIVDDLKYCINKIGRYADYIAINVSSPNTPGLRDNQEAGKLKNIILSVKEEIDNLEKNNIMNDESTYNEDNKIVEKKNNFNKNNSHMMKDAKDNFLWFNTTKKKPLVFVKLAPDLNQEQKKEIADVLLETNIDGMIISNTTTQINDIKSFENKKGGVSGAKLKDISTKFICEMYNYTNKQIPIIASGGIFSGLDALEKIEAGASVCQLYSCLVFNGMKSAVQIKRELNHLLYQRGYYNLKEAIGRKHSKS
# [5] = inhibition of PAO1 biofilm formation – strain PAO1, LB-PBS medium, absorbance 600 nm, primary screen (AID 1176); further: test concentration not given here; conditions: P. aeruginosa PAO1 growth/biofilm, A600, 12 h; higher = more signal
# [6] = growth modulation of vineyard yeast isolate – strain RM11-1a, OD600, basal, 24 h, primary screen (AID 1177);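 further: cultures grown under basal conditions with no added stressor; test concentration not given here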; conditions: S. cerevisiae RM11-1a growth, OD600, 24 h; higher = more signal, called active from +8 up or from −8 down
# [7] = growth of efflux-deficient E. coli DRC39 – strain DRC39, OD650, 24 h, E. coli filamentation inducers, primary screen (AID 1178);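 further: growth measured as culture turbidity by optical density at 650 nm; test concentration not given here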; conditions: E. coli DRC39 acrAB, higher = more signal, called active from +8 up or from −8 down
# [8] = growth of efflux-deficient E. coli DRC39 – strain DRC39, OD650, 48 h, E. coli filamentation inducers, primary screen (AID 1179);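 further: screen aims at cell division blockers that make cells filament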; conditions: E. coli DRC39 delta-acrAB growth, higher = more signal, called active from +8 up or from −8 down
# [9] = viability profiling in RPMI8226 myeloma cells – cell-based, resazurin fluorescence, basal, 24 h, PK04 Diversity Set, profiling panel (AID 1180); conditions: higher = more signal;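 further: RPMI8826 multiple myeloma cell line at 5000 cells per well; test concentration not given here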
# [10] = molecular target: E3 ubiquitin-protein ligase XIAP (Homo sapiens) (UniProt P98170); experiment: small molecules binding XIAP protein – biophysical, small-molecule microarray, fluorescence 635 nm, primary screen (AID 1181); conditions: higher = more signal;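 further: score merges 667 nm emission and signal to noise over triplicate slides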
# Chain of E3 ubiquitin-protein ligase XIAP (Homo sapiens) (P98170 whole entry, looked up): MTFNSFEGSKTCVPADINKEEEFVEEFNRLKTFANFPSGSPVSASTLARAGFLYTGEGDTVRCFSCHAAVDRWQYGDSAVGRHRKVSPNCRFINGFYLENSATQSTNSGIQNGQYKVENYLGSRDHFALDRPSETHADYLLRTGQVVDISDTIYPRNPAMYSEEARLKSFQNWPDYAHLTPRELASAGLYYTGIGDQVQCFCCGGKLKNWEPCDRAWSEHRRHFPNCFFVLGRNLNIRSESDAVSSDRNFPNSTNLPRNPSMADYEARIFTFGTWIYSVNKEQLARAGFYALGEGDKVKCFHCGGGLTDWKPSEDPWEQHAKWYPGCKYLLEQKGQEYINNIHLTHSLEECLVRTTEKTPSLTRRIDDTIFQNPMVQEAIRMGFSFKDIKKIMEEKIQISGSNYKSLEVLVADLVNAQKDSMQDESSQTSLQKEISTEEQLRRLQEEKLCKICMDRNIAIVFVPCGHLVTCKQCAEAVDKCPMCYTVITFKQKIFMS
Compound,z-score [1],z-score [2],z-score [3],composite z-score [4],z-score [5],z-score [6],z-score [7],z-score [8],z-score [9],composite z-score [10]
CCOC(=O)[C@H](Cc1ccccc1)NC(=O)CCC1CC(OC(=O)NCc2cccc3ccccc23)CC2(CCCC(COC(=O)NCCOc3ccccc3)O2)O1 (stereo not given in full),-0.208,-1.13 (inactive),1.41 (inactive),-0.533 (inactive),-0.0448 (inactive),-1.17 (inactive),0.19 (inactive),-1.67 (inactive),1.02,-0.102
COc1ccc(-c2cnnc(CCCn3ccnc3-c3ccccc3)n2)cc1,-1.18,-0.72 (inactive),-0.891 (inactive),0.552 (inactive),1.17 (inactive),-0.252 (inactive),-0.867 (inactive),-0.634 (inactive),-1.38,-0.0143
COc1ccc(O[C@H]2C=C[C@@H](c3ccccc3)O[C@@H]2COC(=O)CCC(C)=NOC[C@@H](O)COCc2ccco2)cc1,0.206,-1.06 (inactive),-1.11 (inactive),-2.35 (inactive),-0.0903 (inactive),-1.48 (inactive),-0.129 (inactive),-0.902 (inactive),0.37,0.122
CON=C(C)CCN1CCc2nc(-c3ccccc3)c(-c3ccccc3)cc2C1,1.86,-6.56 (inactive),-0.217 (inactive),-0.467 (inactive),0.958 (inactive),0.886 (inactive),0.83 (inactive),-2.48 (inactive),1.14,-0.0115
COC(=O)[C@H](CCSC)NC(=O)CC=C[C@@H](C)CO,-0.838,0.0957 (inactive),0.311 (inactive),0.521 (inactive),-0.895 (inactive),0.489 (inactive),-1.07 (inactive),-0.576 (inactive),0.475,0.262
CC(C)(C)N1C(=O)[C@H]2[C@H]3[C@H](O)[C@H](O)CC(=NOC[C@@H](O)COCc4ccco4)[C@H]3CC[C@H]2C1=O,-0.488,0.262 (inactive),-0.622 (inactive),0.748 (inactive),-0.0606 (inactive),0.0001 (inactive),-0.0207 (inactive),-0.149 (inactive),-0.583,-0.334
